Test results published in PubChem BioAssay (NCATS).
“And” between values parts separate entries of the source, which are not always exact repeats. Identical values can stand only once. Results filed as inconclusive are left out. The source made the active and inactive calls. Calls come from the whole dose curve; as a rule, active = well fitted curve in the direction sought with a large enough effect; inconclusive = small, poorly fitted or top-dose-only effect, or another doubt; inactive = no such curve, though single readings can be large; an effect the other way counts as inactive or inconclusive.

Assays:
[1] = Viability qHTS for spleen associated tyrosine kinase inhibitor (SYKi) naive MV4-11 cells (AID 1963823); note: nearly all actives have a fitted effect of over 40% in size
How it was run: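 CellTiter-Glo luminescence, 10 min room-temperature incubation, gave viability. Cells: naive MV4-11 (500/well), treated 72 hr at 37 C, 5% CO2.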

[2] = Viability qHTS for spleen associated tyrosine kinase inhibitor (SYKi) drug resistant MV4-11 cells (AID 1963824); note: nearly all actives have a fitted effect of over 35% in size
How it was run: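 SYK-inhibitor-resistant MV4-11 AML cells were seeded at 500 per well onto compound and cultured 72 hours (37 °C, 5% CO2). CellTiter-Glo was then added, and after 10 min at room temperature, luminescence gave viability.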

[3] = Cellular viability qHTS for adrenocortical cancer (ACC) cell line SW-13 (AID 1963989); conditions: SW-13 ACC cells viability, CellTiter-Glo, 48 h; activity (max response): stronger effect = lower value; note: nearly all actives have a fitted effect of over 65% in size;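 for activity (max response): cells grown in serum-free medium with ITS supplement; % is set by controls: 0 for no effect and ±100 for the full control effect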
How it was run: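 Compound titrations (up to 46 uM final, in DMSO) were applied to SW-13 cells for 48 h at 37C/5% CO2. Reading used CellTiter-Glo after 20 min at room temperature; fitted curves yielded IC50 and efficacy.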

[4] = Cellular viability qHTS for adrenocortical cancer (ACC) cell line NCI-H295R (AID 1963990); note: nearly all actives have a fitted effect of over 60% in size
How it was run: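 Readout: CellTiter-Glo luminescence, 20 min RT. Exposure: 48 h, 37C/5% CO2. Cells: NCI-H295R, ITS-DMEM serum-free. Range: up to 46 uM. Analysis: 4PL fit, IC50 plus efficacy.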
Potency is the fitted concentration of half-maximal effect.

Cc1ccc(-c2nc(N)nc3c2nnn3Cc2cccc(CO[C@H]3CCOC3)n2)o1
inactive: Potency [1] | activity (max response) [3] -12.5% | Potency [4]
active: Potency [2] 16.6 µM

COc1ccc2cc(OCC3(C(=O)O)CN(C(=O)c4ccc(F)cc4)C3)ccc2c1
inactive: Potency [1] | Potency [2] | activity (max response) [3] -4.74% | Potency [4]

CCN(c1cc(C#CCN2CCOCC2)cc(C(=O)NCc2c(C)cc(C)[nH]c2=O)c1C)C1CCC(N(C)CCOC)CC1 (stereo unspecified)
inactive: Potency [1] | Potency [2] | activity (max response) [3] 7.49% | Potency [4]

COCCOc1cnc2ccn([C@H](C)c3nnc4c(F)cc(-c5cnn(C)c5)cn34)c(=O)c2c1
inactive: Potency [1] | Potency [2] | activity (max response) [3] -16.1% | Potency [4]

CN[C@@H]1[C@@H](O)[C@@H](O[C@@H]2[C@H](O)[C@H](O[C@H]3OC(CN)=CC[C@H]3N)[C@@H](N)C[C@H]2N)OCC1(C)O (stereo partly specified)
inactive: Potency [1] | Potency [2] | activity (max response) [3] 5.55% | Potency [4]

CN(C)CCn1nnnc1SCC1=C(C(=O)O)N2C(=O)[C@@H](NC(=O)Cc3csc(N)n3)[C@H]2SC1
inactive: Potency [1] | Potency [2] | activity (max response) [3] 8.48% | Potency [4]

CN(C)C(N)=NC(=N)N
inactive: Potency [1] | Potency [2] | activity (max response) [3] 1.52% | Potency [4]

CC(=O)OCC(=O)[C@@]1(O)CC[C@H]2[C@@H]3CCC4=CC(=O)CC[C@]4(C)[C@H]3C(=O)C[C@@]21C
inactive: Potency [1] | Potency [2] | activity (max response) [3] -12.6% and -6.75% | Potency [4]

CC[C@]12C=CCN3CC[C@@]4(c5cc([C@@]6(C(=O)OC)CC7C[C@@H](C(C)(F)F)CN(Cc8c6[nH]c6ccccc86)C7)c(OC)cc5N(C)[C@H]4[C@@](O)(C(=O)OC)[C@@H]1OC(C)=O)[C@@H]32 (stereo partly specified)
active: Potency [1] 0.0934 µM | Potency [2] 0.105 µM | Potency [3] 0.282 µM | Potency [4] 0.708 µM
